An excerpt weighted towards active compounds, which were near 11% of everything screened.
HP1b binding inh: inhibitors of HP1-beta chromodomain binding to methylated histone tails; P83916; AlphaScreen HP1-beta / biotin-H3K9me3 peptide binding; Potency, µM (titrated, usually from 114 µM), for the others: top-dose activity change, negative = inhibition, actives largely listed as inhibitors; actives 0.56% (n = 390,000); note: nearly all actives have a fitted effect of over 70% in size
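Compound inhibition of the preformed complex between 50 nM HP1-beta and 50 nM biotinylated H3K9me3 peptide was read by AlphaScreen. Buffer was PBS pH 7.4 with 0.01% Tween-20. Incubations ran 30 min at room temperature, with 10 ug/mL donor/acceptor beads.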
BAZ2B block: BAZ2B (human) inhibition; Q9UIF8; AlphaScreen BAZ2B-H3K14Ac peptide displacement; Potency, µM (highest dose often 114 µM), for inactives: at the highest dose activity change, negative = inhibition, hits mostly inhibitors; actives 4.4% (n = 360,000); note: % is set by controls: 0 for no effect and ±100 for the full control effect; nearly all actives have a fitted effect of over 60% in size
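AlphaScreen displacement: compounds (up to 110uM) incubated 30 min at room temperature with a preformed 50 nM BAZ2B/50 nM biotinylated H3K14Ac peptide complex in PBS pH 7.4 with Tween-20. Donor and acceptor beads at 10 ug/mL final added, 20 min light-protected before reading.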
JMJD2A Tudor: blocks the human JMJD2A Tudor domain. AlphaScreen JMJD2A-Tudor / H3K4me3 peptide binding. actives 4.4% (n = 390,000). Potency, µM (highest dose often 114 µM), without a hit: top-dose activity change, negative = inhibition, most hits filed as inhibitors; note: % is set by controls: 0 for no effect and ±100 for the full control effect; nearly all actives have a fitted effect of over 50% in size
Target sequence (O75164 whole entry, looked up, the tested form may be a part): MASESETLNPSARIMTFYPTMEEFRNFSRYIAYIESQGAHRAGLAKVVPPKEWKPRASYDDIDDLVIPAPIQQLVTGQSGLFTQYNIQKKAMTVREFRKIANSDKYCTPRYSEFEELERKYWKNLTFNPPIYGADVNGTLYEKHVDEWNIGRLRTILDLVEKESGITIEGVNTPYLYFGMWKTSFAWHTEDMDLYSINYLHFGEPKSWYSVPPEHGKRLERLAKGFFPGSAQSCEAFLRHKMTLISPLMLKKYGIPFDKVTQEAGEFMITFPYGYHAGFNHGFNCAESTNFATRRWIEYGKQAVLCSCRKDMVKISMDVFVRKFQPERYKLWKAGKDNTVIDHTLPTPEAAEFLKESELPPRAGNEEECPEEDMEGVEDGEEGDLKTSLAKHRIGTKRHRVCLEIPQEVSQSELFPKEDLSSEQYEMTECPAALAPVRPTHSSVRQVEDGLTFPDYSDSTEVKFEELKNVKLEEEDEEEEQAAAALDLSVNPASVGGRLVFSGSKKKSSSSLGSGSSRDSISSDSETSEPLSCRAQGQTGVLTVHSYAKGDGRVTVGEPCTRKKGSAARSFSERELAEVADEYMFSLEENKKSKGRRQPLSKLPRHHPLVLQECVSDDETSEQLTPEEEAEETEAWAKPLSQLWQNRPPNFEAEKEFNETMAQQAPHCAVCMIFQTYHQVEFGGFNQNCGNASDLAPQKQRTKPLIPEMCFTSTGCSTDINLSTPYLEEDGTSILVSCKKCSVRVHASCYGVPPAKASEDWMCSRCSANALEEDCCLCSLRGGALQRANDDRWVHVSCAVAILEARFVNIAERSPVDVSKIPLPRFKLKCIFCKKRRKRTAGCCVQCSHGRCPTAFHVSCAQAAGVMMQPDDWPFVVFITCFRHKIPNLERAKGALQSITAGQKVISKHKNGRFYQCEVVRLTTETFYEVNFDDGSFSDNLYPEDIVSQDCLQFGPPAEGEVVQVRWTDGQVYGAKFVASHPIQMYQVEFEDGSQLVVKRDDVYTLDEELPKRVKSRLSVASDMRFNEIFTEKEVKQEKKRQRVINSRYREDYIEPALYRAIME
G9a block: G9a (human) methyltransferase inhibition; Q96KQ7; G9a H3K9 monomethylation, AlphaScreen, 2 h; Potency, µM (top dose mostly 102 µM), for the others: at the highest dose activity, negative = inhibition, most hits filed as inhibitors; actives 8.8% (n = 350,000); note: % is set by controls: 0 for no effect and ±100 for the full control effect; nearly all actives have a fitted effect of over 75% in size
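AlphaScreen read-out: biotin-H3K9 peptide (500 nM) methylation by 20 nM enzyme with 20 uM SAM, 2 h at room temperature after 15 min compound preincubation; anti-monomethyl H3K9 antibody plus donor/acceptor beads, 10 min dark.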
L3MBTL1 block: blocks human L3MBTL1. AlphaScreen L3MBTL1–H3K9me1 peptide binding. Potency, µM (series often up to 57.1 µM), for the others: at the top dose activity, negative = inhibition, most hits filed as inhibitors. actives 0.66% (n = 230,000). Q9Y468; note: % is set by controls: 0 for no effect and ±100 for the full control effect; nearly all actives have a fitted effect of over 60% in size
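Displacement of a biotinylated histone H3(1-15) peptide monomethylated at Lys9 (75 nM) from L3MBTL1 (50 nM) was measured by AlphaScreen after a 30 min room-temperature compound incubation; cefsulodin titration served as intraplate control.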
* = called active by the depositor; u = inconclusive; x = no result shown; ! = a repeat was not active; [ ] = another dose, or the depositor's remark. Calls come from the whole dose curve; as a rule, active = well fitted inhibition curve with a large enough effect; inconclusive = small, poorly fitted or top-dose-only effect; inactive = no such curve, though single readings can be large or run the other way. Potency is the fitted concentration of half-maximal effect.

SMILES	HP1b binding inh	BAZ2B block	JMJD2A Tudor	G9a block	L3MBTL1 block
Cc1c(C(=O)N(C)Cc2nc3ccccc3c(=O)[nH]2)oc2ccccc12	3.0%	x	-18.5%	x	-1.1%
C[C@@H]1NC(=O)c2cc([N+](=O)[O-])cc(I)c2NCCCC[C@@H](C(N)=O)NC(=O)[C@H](CC(N)=O)NC1=O	32.6%	u	-19.9%	31.6µM*	1.7%
O=P(c1ccccc1)(c1ccccc1)c1cc(S(=O)(=O)O)ccc1O	35.5µM*	50.1µM*	39.8µM*	35.5µM*	x
CC(C)OCCCNC(=O)C(=O)Nc1c2c(nn1-c1ccccc1)CS(=O)(=O)C2	34.3%	-28.6%	-17.2%	u	x
COc1ccc(C(=O)NCC2(N3CCN(C)CC3)CCCCC2)cc1	36.5%	2.3%	4.0%	-5.8%[59 µM]	x
CC(C)(C)c1ccc(-c2n[nH]c(=S)n2Cc2ccccc2)cc1	30.0%	-10.8%	-4.2%	-39.4%	x
CCOC(=O)c1c(NC(=O)C2C3C=CC(C3)C2(C)C(=O)O)sc2c1CCCC2 (centres undefined)	3.6%	56.2µM*	-34.2%	-14.9%[59 µM]	-14.7%
COc1ccccc1-c1c(C(F)(F)F)oc2cc(OC(=O)c3ccc([N+](=O)[O-])cc3)ccc2c1=O	u	u	u	25.1µM*	10.0%
CC(=O)N(CC1CCCO1)c1nnc(-c2ccccn2)s1 (centres undefined)	41.0%	50.1µM*	-26.8%	56.2µM*	-0.8%
O=C(NCC(=O)N1CC=C(c2ccccc2)CC1)c1ccc(OC(F)F)cc1	27.7%	x	-8.8%	x	-4.5%
O=c1c(O)c(-c2ccc(O)cc2O)oc2cc(O)cc(O)c12	x	50.1µM*	x	39.8µM*!	u
COc1ccc(-c2nnc(SCC(=O)N3CCCC3=O)n2N)cc1OC	52.8%	x	0.7%	x	0.7%
Cc1cc(C)c(S(=O)(=O)N2CCCOC2CNC(=O)C(=O)NCCCn2ccnc2)c(C)c1 (centres undefined)	19.6%	u	0.7%	5.4%[59 µM]	-6.7%
O=[N+]([O-])c1ccccc1/C=C\C=N\N1CCN(c2ccccc2)CC1	u	3.98µM*	10µM*	11.2µM*	u
CCOc1ccc(-c2cc(C(=O)N/N=C(\C)c3cccnc3)c3ccccc3n2)cc1	44.6%	u	-12.4%	35.5µM*	x
O=C(NCCc1ccccc1)C1CCCN(c2cnccn2)C1 (centres undefined)	u	-6.6%	28.2µM*	x	x
COc1ccc(C(=O)Nc2ccc(NC(=O)c3cc(OC)c(OC)c(OC)c3)cn2)cc1	21.2%	u	-7.6%	39.8µM*	x
O=C(O)Cn1c(=S)sc2ccccc21	24.3%	89.1µM*	-5.2%	70.8µM*	4.3%
CCOC(=O)C1CCN(C(=O)CSc2ccccc2)CC1	u	2.1%	50.1µM*	4.7%[12.7 µM]	x
CCOC(=O)c1cc2c(=O)n3ccccc3nc2n(C(C)C)c1=NC(=O)c1c(-c2ccccc2Cl)noc1C	45.9%	x	5.5%	-0.5%	x
CCN(CC)CCN(CC(=O)N(C1CCCCC1)C1CCCCC1)C(=O)c1ccco1	u	50.1µM*	1.58µM*	44.7µM*	x
COCc1cc(C)nc2c1C(=O)NC(c1ccc(F)cc1)N2Cc1ccccc1 (centres undefined)	3.7%	-8.2%	-14.6%	14.1µM*	x
Cc1ccn2c(Nc3ccccc3)c(-c3ccccn3)nc2c1	27.4%	20µM*	50.1µM*	42.4%[59 µM]	x
Cc1cccc(O)c1C	20.9%	x	-17.7%	x	-6.5%
CCn1c(=O)c(C(=O)CN(C)Cc2ccc(F)cc2)c(N)n(Cc2ccccc2)c1=O	4.3%	-9.7%	-16.5%	1.5%	9.0%
Cc1cccc(Nc2nc(N3CCOCC3)nc(N3CCOCC3)n2)c1	27.2%	-35.1%	-22.6%	u	-2.8%
CCc1nc(SCC(=O)NNC(=O)c2ccc(OC)cc2)c2ccccc2n1	-11.6%	-20.7%	50.1µM*	10.7%	6.8%
COCCCN1C(=O)/C(=C\c2ccc3c(c2)OCO3)C(C(=O)OC)=C1C	10.4%	-32.2%	-34.5%	-21.5%	-4.7%
COCCCn1c(C)cc(C(=O)COC(=O)C23CC4CC(CC(O)(C4)C2)C3)c1C	8.0%	11.7%	-17.9%	0.8%	-10.1%
CC(CNCC1CCCO1)COc1cccc2ccccc12 (centres undefined)	u	u	1.78µM*	u	1.1%

High-throughput results: PubChem BioAssay, National Center for Advancing Translational Sciences (NCATS)
